Measured values: PubChem BioAssay AID1159580 (chemical genetic matrix, 2015)
Out of some 5,500 compounds screened, about 2,000 (36%) were called active. Roughly 18% stayed inconclusive and do not appear here. Cut-off read from the data, not from the text of the source: active = normalized growth mostly below about 0.91 (no sharp cut-off); inconclusive = no clear call, values can overlap the other calls; inactive = mostly above about 0.92. This is one part of the list.

Assay: chemical genetic growth profiling, strain panel (AID 1159580);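 note: tested at 20 µM; growth read once vehicle control cultures reached saturation at 30 °C; 1 = growth at the plate median or of vehicle wells; lower values mean less growth of the strain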
Settings: growth OD
[1] = S. cerevisiae deletion strains, locus YAL013W, strain DEP1, active compounds read low
[2] = S. cerevisiae deletion strains, locus YHR030C, strain SLT2, active compounds read low
[3] = S. cerevisiae deletion strains, locus YJR075W, strain HOC1, active compounds read low
[4] = S. cerevisiae deletion strains, locus YNL153C, strain GIM3, active compounds read low
[5] = S. cerevisiae deletion strains, locus YPL055C, strain LGE1, active compounds read low
[6] = S. cerevisiae deletion strains, locus YBR229C, strain ROT2, active compounds read low
[7] = S. cerevisiae deletion strains, locus YDL101C, strain DUN1, active compounds read low
[8] = S. cerevisiae deletion strains, locus YDL134C, strain PPH21, active compounds read low
[9] = S. cerevisiae deletion strains, locus YDR150W, strain NUM1, active compounds read low
[10] = S. cerevisiae deletion strains, locus YEL061C, strain CIN8, active compounds read low
[11] = S. cerevisiae deletion strains, locus YGR078C, strain PAC10, active compounds read low
[12] = S. cerevisiae deletion strains, locus YHR087W, strain rtc3, active compounds read low
[13] = S. cerevisiae deletion strains, locus YJR043C, strain POL32, active compounds read low
[14] = S. cerevisiae deletion strains, locus YLR039C, strain RIC1, active compounds read low
[15] = S. cerevisiae deletion strains, locus YLR058C, strain SHM2 (second series), active compounds read low
[16] = S. cerevisiae deletion strains, locus YLR085C, strain ARP6, active compounds read low
[17] = S. cerevisiae deletion strains, locus YLR262C, strain YPT6, active compounds read low
[18] = S. cerevisiae deletion strains, locus YML094W, strain GIM5, active compounds read low
[19] = S. cerevisiae deletion strains, locus YMR219W, strain ESC1, active compounds read low
[20] = S. cerevisiae deletion strains, locus YMR263W, strain SAP30, active compounds read low
[21] = S. cerevisiae deletion strains, locus YNL298W, strain CLA4 (second series), active compounds read low
[22] = S. cerevisiae deletion strains, locus YNL322C, strain KRE1, active compounds read low
[23] = S. cerevisiae deletion strains, locus YNR030W, strain Alg12, active compounds read low
[24] = S. cerevisiae deletion strains, locus YOL006C, strain TOP1, active compounds read low
[25] = S. cerevisiae deletion strains, locus YPL241C, strain CIN2, active compounds read low
[26] = S. cerevisiae deletion strains, locus YPR135W, strain CTF4, active compounds read low

Measured: normalized growth

CNCCCC1c2ccccc2C=Cc2ccccc21
inactive: [1] 0.989 | S. cerevisiae deletion strains, locus YAL040C, strain CLN3, active compounds read low 1.08 | S. cerevisiae deletion strains, locus YCL061C, strain MRC1 (second series), active compounds read low 1 | S. cerevisiae deletion strains, locus YDR363W, strain ESC2, active compounds read low 1.03 | S. cerevisiae deletion strains, locus YER002W, strain NOP16, active compounds read low 1.01 | [2] 0.974 | S. cerevisiae deletion strains, locus YHR079C, strain IRE1, active compounds read low 0.965 | S. cerevisiae deletion strains, locus YJL095W, strain BCK1, active compounds read low 0.959 | S. cerevisiae deletion strains, locus YJR066W, strain TOR1, active compounds read low 0.954 | [3] 0.985 | S. cerevisiae deletion strains, locus YLR113W, strain HOG1, active compounds read low 0.956 | S. cerevisiae deletion strains, locus YMR307W, strain GAS1, active compounds read low 1 | [4] 1.02 | S. cerevisiae deletion strains, locus YNL175C, strain NOP13, active compounds read low 1.01 | S. cerevisiae deletion strains, locus YNL183C, strain NPR1, active compounds read low 0.924 | S. cerevisiae deletion strains, locus YNL197C, strain WHI3, active compounds read low 1.02 | S. cerevisiae deletion strains, locus YNL224C, strain SQS1, active compounds read low 1.06 | S. cerevisiae deletion strains, locus YOR083W, strain WHI5 (second series), active compounds read low 1.04 | S. cerevisiae deletion strains, locus YOR231W, strain MKK1, active compounds read low 0.976 | [5] 1 | S. cerevisiae deletion strains, locus YPL256C, strain CLN2, active compounds read low 0.945

C=Cc1c(SC)sc(C(=O)O)c1C
active: [1] 0.869 | [6] 0.766 | S. cerevisiae deletion strains, locus YCL061C, strain MRC1, active compounds read low 0.746 | [7] 0.705 | [11] 0.794 | [12] 0.761 | [13] 0.807 | [3] 0.636 | [15] 0.889 | [17] 0.776 | [19] 0.804 | [20] 0.869 | [4] 0.771 | [22] 0.865
inactive: [8] 1.01 | [9] 0.869 | [10] 0.999 | [2] 1.05 | S. cerevisiae deletion strains, locus YJL187C, strain SWE1, active compounds read low 1.05 | [14] 0.795 | [16] 1.05 | [18] 1.01 | S. cerevisiae deletion strains, locus YNL128W, strain TEP1, active compounds read low 1.04 | [21] 1.02 | [23] 0.979 | [24] 1.07 | [25] 0.966 | [26] 1.1

N#CCCC1(CCC#N)c2ccccc2-c2ccccc21
inactive: [1] 0.99 | [6] 1.02 | [7] 1.03 | [8] 1.02 | [9] 1.01 | [10] 1.01 | [11] 1.01 | [2] 1.05 | [12] 1.03 | [13] 1.01 | [3] 1.01 | [14] 1.06 | [15] 1.01 | [16] 1.03 | [17] 1.01 | [18] 1.03 | [19] 1.03 | [20] 1.02 | [4] 1.04 | [21] 1.01 | [22] 1.01 | [23] 1 | [24] 1.08 | [5] 1.03 | [25] 1.01 | [26] 1.11 | S. cerevisiae strains, strain wild type, active compounds read low 1.03
